From PubChem BioAssay (Tox21)
Inconclusive results are not listed. Calls of active or inactive are those of the source. Unless noted, the call rests on the fitted dose curve; in most records, active means well fitted curve in the direction sought with a large enough effect in the repeat runs; inconclusive means weak or mixed curves; inactive means no such curve, though single readings can be large; an effect the other way counts as inactive or inconclusive.

Assays:
[1] = qHTS assay to identify small molecule agonists of the vitamin D receptor (VDR) signaling pathway - cell viability counter screen (AID 743224); further: series mostly up to about 63 µM; nearly all actives have a fitted effect of over 50% in size
How it was run: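 In parallel with the bla FRET readout, cytotoxicity toward VDR-bla cells after 16 h compound exposure was assessed by CellTiter-Glo, with luminescence recorded after a 30 min room-temperature incubation.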

[2] = qHTS assay to identify small molecule agonists of the NFkB signaling pathway (AID 1159509; active means well fitted curve in the direction sought with a large enough effect in the signal ratio in the repeat runs, not every such curve was filed as active; the % refers to the signal ratio; further: series mostly up to about 61 µM)
How it was run: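 Beta-lactamase reporter assay run in quantitative high-throughput format on an NF-kB-responsive ME-180 line, with 5 hr compound treatment and a FRET-based blue/green fluorescence readout.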

[3] = qHTS assay to identify small molecule agonists of the NFkB signaling pathway - cell viability counter screen (AID 1159515; calls by dose curve; further: series mostly up to about 61 µM; nearly all actives have a fitted effect of over 55% in size)
How it was run: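 Plate 2,000 NFkB-bla ME-180 cells/well; incubate overnight. Add compounds, 5 hr at 37 C. Add FRET substrate, 1.5 hr RT. Add CellTiter-Glo, 30 min RT; read luminescence.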

[4] = qHTS assay to identify small molecule agonists of the endoplasmic reticulum stress response signaling pathway - cell viability counter screen (AID 1159517; calls by dose curve; further: series mostly up to about 61 µM; nearly all actives have a fitted effect of over 50% in size)
How it was run: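 After overnight attachment, ESRE-bla HeLa cells were treated with Tox21 library compounds for 5 hr. CellTiter-Glo luminescence, read 30 min post-addition at room temperature, reported viability.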

[5] = qHTS assay to identify small molecule antagonists of the retinoid-related orphan receptor gamma (ROR-gamma) signaling pathway - cell viability counter screen (AID 1159520); further: nearly all actives have a fitted effect of over 50% in size
How it was run: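 Cytotoxicity was read from cellular ATP (CellTiter-Glo luminescence) after 16 hr at 37 C with 1 uM doxycycline induction. The inducer was added 2 hr after compound transfer to Tet-on ROR gamma CHO cells.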

[6] = biological target: Nuclear receptor ROR-gamma (Homo sapiens) (UniProt P51449); experiment: qHTS assay to identify small molecule antagonists of the retinoid-related orphan receptor gamma (ROR-gamma) signaling pathway (AID 1159521; further: top concentration of the series differs between compounds; nearly all actives have a fitted effect of over 50% in size)
How it was run: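 Antagonist read-out: drop in luminescence (ONE-Glo) from an RORE-LUC reporter in CHO cells with doxycycline-inducible ROR-gamma; 2 hr compound pretreatment, 1 uM doxycycline, 16 hr incubation at 37 C.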

[7] = qHTS assay to identify small molecule agonists of the AP-1 signaling pathway - cell viability counter screen (AID 1159525; calls by dose curve; further: nearly all actives have a fitted effect of over 55% in size)
How it was run: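 Intracellular ATP by Cell Titer Glo luminescence (30 min, RT) in the same ME-180 AP-1-bla wells after the 5 h compound exposure at 37 °C. Normalised to tetra n-octyl ammonium bromide and DMSO controls.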

[8] = biological target: Retinoic acid receptor RXR-alpha (Homo sapiens) (UniProt P19793); experiment: qHTS assay to identify small molecule agonists of the RXR signaling pathway (AID 1159527; calls by dose curve; further: nearly all actives have a fitted effect of over 35% in size)
How it was run: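 Agonist-mode beta-lactamase reporter assay: HEK 293T RXR-alpha-UAS-bla cells treated 16 hr at 37 C with compounds, 9-cis retinoic acid as positive control. LiveBLAzer FRET substrate, 405 nm excitation, 460/530 nm emission.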

[9] = qHTS assay to identify small molecule antagonists of the retinoid acid receptor (RAR) signaling pathway - cell viability counter screen (AID 1159551); further: nearly all actives have a fitted effect of over 35% in size
How it was run: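 Viability of C3RL4 cells is quantified from ATP by luminescence after 6 h treatment at 37 C with compounds and 1 uM retinol.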

[10] = qHTS assay to identify small molecule antagonists of the retinoic acid receptor (RAR) signaling pathway (AID 1159552; further: nearly all actives have a fitted effect of over 50% in size)
How it was run: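 Luminescent RARE reporter read-out in C3RL4 cells: 6 hr co-treatment at 37 C of test compounds with retinol at 1 uM final. Cells plated overnight beforehand; luciferase reagent incubated 30 min at room temperature before reading.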

[11] = qHTS assay to identify small molecule agonists of the retinoic acid receptor (RAR) signaling pathway (AID 1159553); further: potency means the concentration at half of the fitted maximal effect
How it was run: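 Compounds dissolved in DMSO were pinned onto C3RL4 cells seeded the previous day, and plates were held 6 hr at 37 C. RARE-driven luciferase output was then read by luminescence.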

[12] = qHTS assay to identify small molecule antagonists of the estrogen related receptor (ERR) signaling pathway from Tox21 library - cell viability counter screen (AID 1224834); further: nearly all actives have a fitted effect of over 30% in size
How it was run: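 In this quantitative HTS format, ERR cells receive compounds in DMSO and are incubated for 17.5 h at 37 C. Live-cell protease activity is then detected with CellTiter-Fluor.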

[13] = qHTS assay to identify small molecule antagonists of the vitamin D receptor (VDR) signaling pathway - cell viability counter screen (AID 743225); further: nearly all actives have a fitted effect of over 50% in size
How it was run: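 Cytotoxicity counter screen read by CellTiter-Glo luminescence (30 min, room temperature) in the same wells as the VDR-bla antagonist readout. HEK 293T VDR-UAS-bla cells had 16 h at 37C with compound and 3 nM (final) 1-alpha,25-dihydroxyvitamin D3, then 2 h with FRET substrate.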

[14] = qHTS assay to identify small molecule agonists of the endoplasmic reticulum stress response signaling pathway (AID 1159516; active means well fitted activation curve with a large enough effect in the signal ratio in the repeat runs, not every such curve was filed as active; the % refers to the signal ratio)
How it was run: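 Beta-lactamase expression from the ER stress response element in HeLa reporter cells is quantified with the LiveBLAzer B/G FRET substrate, read at 405 nm excitation after 2 hr at room temperature, following 5 hr compound treatment at 37 C.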

[15] = qHTS assay to identify small molecule agonists of the AP-1 signaling pathway (AID 1159526; calls by dose curve)
[16] = qHTS assay to identify small molecule agonists of the RXR signaling pathway - cell viability counter screen (AID 1159529)
How it was run: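 CellTiter-Glo luminescence gave viability in the wells also read for beta-lactamase. Cells (RXR-alpha-UAS-bla HEK 293T, 2% charcoal-stripped FBS medium) had 5 hr plating, then 16 hr compound exposure at 37 C; tetraoctyl ammonium bromide served as positive control.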

[17] = qHTS assay to identify small molecule antagonists of the estrogen related receptor (ERR) signaling pathway - cell viability counter screen (AID 1224818);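 further: series mostly up to about 46 µM; viability measured after 17.5 h of compound exposure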
How it was run: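 Cytotoxicity check run alongside the ERR antagonist screen: cells exposed to test compounds 17.5 h at 37 C, viability taken as CellTiter-Fluor fluorescence intensity.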

[18] = qHTS assay to identify small molecule antagonists of the estrogen related receptor signaling pathway with the pleiotropic PPARgamma coactivator (PGC) cell viability counter screen (AID 1224822;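 further: series mostly up to about 46 µM; viability read after 17.5 h compound exposure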)
How it was run: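 Viable cell signal (CellTiter-Fluor, 30 min, 37 C/5% CO2) was measured in PGC/ERR cells after a 17.5 h compound incubation.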

Measured: Potency

Sequence of Retinoic acid receptor RXR-alpha (Homo sapiens) (P19793 whole entry, looked up): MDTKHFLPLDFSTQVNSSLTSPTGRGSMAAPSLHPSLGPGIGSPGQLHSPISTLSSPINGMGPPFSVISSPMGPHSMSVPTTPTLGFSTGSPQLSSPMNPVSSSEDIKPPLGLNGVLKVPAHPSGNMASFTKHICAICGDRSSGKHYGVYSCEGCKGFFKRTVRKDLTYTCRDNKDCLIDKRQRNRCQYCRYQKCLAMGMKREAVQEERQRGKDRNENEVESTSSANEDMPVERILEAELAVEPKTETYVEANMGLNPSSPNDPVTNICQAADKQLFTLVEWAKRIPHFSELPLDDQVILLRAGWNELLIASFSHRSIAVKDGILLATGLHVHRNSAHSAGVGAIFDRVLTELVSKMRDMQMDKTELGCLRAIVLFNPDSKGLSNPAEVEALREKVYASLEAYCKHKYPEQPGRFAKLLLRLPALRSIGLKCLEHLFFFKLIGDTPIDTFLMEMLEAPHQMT

CN1CCN(C2=Nc3cc(F)ccc3Cc3ccccc32)CC1
not listed: [13] | [14] | [15] | [16] | [17] | [18]
inactive: all other assays above

O=C(CCCl)NCc1ccccc1
not listed: [1] | [4] | [6] | [10] | [16] | [17] | [18]
inactive: all other assays above

COc1cc2c(cc1N)oc1ccccc12
active: [11] 12.5 µM
not listed: [1] | [7] | [8] | [14] | [16] | [17] | [18]
inactive: all other assays above

CC(C)NC[C@@H](O)COc1cccc2ccccc12
not listed: [4] | [8] | [10] | [15] | [16] | [17] | [18]
inactive: all other assays above

C[C@@H](N)C(=O)O
not listed: [1] | [10] | [11] | [14] | [15] | [17] | [18]
inactive: all other assays above

CCCOc1ccc2c(c1)CC[C@@H]1[C@@H]2CC[C@]2(C)C(OC)CC[C@@H]12 (stereo not given in full)
not listed: [4] | [7] | [8] | [15] | [16] | [17] | [18]
inactive: all other assays above

Nc1ccc2ccccc2c1S(=O)(=O)O
active: [11] 24.8 µM
not listed: [4] | [7] | [8] | [15] | [17] | [18]
inactive: all other assays above

N#CSCC(=O)O
not listed: [1] | [4] | [6] | [7] | [10] | [17] | [18]
inactive: all other assays above

CC(C)C(=O)OCC(C)(C)C(O)C(C)C (stereo not given)
not listed: [7] | [14] | [17] | [18]
inactive: all other assays above

C1CSCCS1
not listed: [4] | [6] | [7] | [13] | [17] | [18]
inactive: all other assays above

CCCNC(C)(C)COC(=O)c1ccccc1
not listed: [1] | [4] | [6] | [17] | [18]
inactive: all other assays above

CC(C)C(=O)OC/C=C/c1ccccc1
not listed: [1] | [7] | [10] | [11] | [14] | [17] | [18]
inactive: all other assays above

Cc1onc(-c2ccccc2)c1C(=O)Cl
not listed: [6] | [10] | [14] | [17] | [18]
inactive: all other assays above

CC1(C)C(=O)N(Cl)C(=O)N1Br
not listed: [4] | [6] | [7] | [16] | [17] | [18]
inactive: all other assays above

CCCCNCCCC
not listed: [1] | [6] | [8] | [14] | [16] | [17] | [18]
inactive: all other assays above

CC(C)NCC(O)COc1ccc(CCOCC2CC2)cc1 (stereo not given)
not listed: [4] | [6] | [16]
inactive: all other assays above

CS(=O)(=O)c1ccc([C@@H](O)[C@@H](CF)NC(=O)C(Cl)Cl)cc1
not listed: [6] | [8] | [14] | [17] | [18]
inactive: all other assays above

OC[C@H]1O[C@@H](O[C@H]2[C@H](O)[C@@H](O)[C@H](O)O[C@@H]2CO)[C@H](O)[C@@H](O)[C@H]1O
not listed: [1] | [4] | [6] | [8] | [17] | [18]
inactive: all other assays above

Cc1cc(S(=O)(=O)O)c(N)cc1Cl
not listed: [6] | [14] | [17] | [18]
inactive: all other assays above

COc1cc(Cl)ccc1Cl
not listed: [4] | [6] | [8] | [12] | [17] | [18]
inactive: all other assays above

CCN(CC)CC1CCCCN1CC(=O)N1c2ccccc2C(=O)Nc2cccnc21 (stereo not given)
not listed: [11] | [14] | [15] | [17] | [18]
inactive: all other assays above
